These results are taken from PubChem BioAssay (Tox21).

Experiment [1] in a line: qHTS assay to identify aromatase inhibitors - cell viability counter screen (AID 743084).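 Also: cells stimulated with testosterone during compound exposure; nearly all actives have a fitted effect of over 55% in size.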
Experiment [2] has as its target Aryl hydrocarbon receptor (Homo sapiens) (UniProt P35869). The experiment can be described thus: qHTS assay to identify small molecule that activate the aryl hydrocarbon receptor (AhR) signaling pathway (AID 743085). Also: nearly all actives have a fitted effect of over 15% in size. Also: potency is read from the fitted curve at half-maximal effect.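 As to activation: HG2L7.5c1 human HepG2 liver cells with stably integrated DRE-driven firefly reporter; series mostly up to about 70 µM.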 An outline of the steps:
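Reporter assay in engineered HepG2 line HG2L7.5c1, whose plasmid carries twenty dioxin responsive elements upstream of firefly luciferase. Treatment lasted 24 h at 37C; ONE-Glo luminescence gauged induction.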

Experiment [3] can be described thus: qHTS assay to identify small molecule that activate the aryl hydrocarbon receptor (AhR) signaling pathway - cell viability counter screen (AID 743086).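 Also: HepG2 liver cells carrying the AhR DRE luciferase reporter; series mostly up to about 70 µM; nearly all actives have a fitted effect of over 45% in size.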 An outline of the steps:
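HepG2-AhR-luc (HG2L7.5c1) cells, 4000/well, were preincubated 5 h at 37C, exposed to compound in qHTS format for 24 hr at 37C, then given CellTiter-Fluor for 30 min; viability was read as fluorescence in the reporter wells.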

Experiment [4] has as its target Peroxisome proliferator-activated receptor gamma (Homo sapiens) (UniProt P37231). Kind of experiment: qHTS assay to identify small molecule agonists of the peroxisome proliferator-activated receptor gamma (PPARg) signaling pathway (AID 743094; active = well fitted activation curve with a large enough effect in the signal ratio in the repeat runs, not every such curve was filed as active; the % refers to the signal ratio). The method in brief: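 Following 5 h plating at 37C, PPARg-bla HEK293H cells receive compound or DMSO for 17 h; fluorescence intensity is recorded after LiveBLAzer B/G loading for 1 h at room temperature.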

Experiment [5] shares this target. Kind of experiment: qHTS assay to identify small molecule antagonists of the peroxisome proliferator-activated receptor gamma (PPARg) signaling pathway (AID 743191; calls by dose curve; also: series mostly up to about 63 µM; nearly all actives have a fitted effect of over 30% in size). The method in brief: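 GeneBLAzer PPARg UAS-bla HEK293H cells carrying a UAS-driven beta-lactamase reporter were plated at 3000 cells/well, preincubated 5 h at 37C, then given compound for 17 h at 37C; LiveBLAzer B/G FRET substrate was read after 1 h at room temperature.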

Experiment [6] is described as follows: qHTS assay to identify small molecule antagonists of the peroxisome proliferator-activated receptor gamma (PPARg) signaling pathway - cell viability counter screen (AID 743194). Also: nearly all actives have a fitted effect of over 55% in size. The conditions noted are these: Potency: co-treated with 50 nM rosiglitazone. The method in brief: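 PPARg-UAS-bla HEK293H cells were plated, rested 5 h at 37 C, then treated with compounds plus rosiglitazone (50 nM final) for 17 h at 37 C; viability was then read by CellTiter-Glo luminescence after 30 min at room temperature.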

Experiment [7] is described as follows: qHTS assay for small molecule agonists of the antioxidant response element (ARE) signaling pathway - cell viability counter screen (AID 743203; calls by dose curve; also: nearly all actives have a fitted effect of over 55% in size; also: potency is read from the fitted curve at half-maximal effect). An outline of the steps:
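Compounds in DMSO were pinned onto ARE-bla HepG2 cells plated 5 hrs earlier at 2,000 cells/well. Sixteen hours later at 37C/5% CO2, CellTiter-Glo was added and luminescence measured after 30 min at room temperature.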

Experiment [8] can be described thus: qHTS assay for small molecule activators of the heat shock response signaling pathway (AID 743210; active = well fitted activation curve with a large enough effect in the signal ratio in the repeat runs, with a control signal flat, not every such curve was filed as active; the % refers to the signal ratio; also: series mostly up to about 63 µM). The method in brief: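 HSE-bla HeLa cells (beta-lactamase reporter under heat shock response elements) were exposed to compounds for 5 h at 37 C, then loaded with LiveBLAzer B/G FRET substrate for 2.5 h at room temperature before fluorescence reading.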
Experiment [9] in a line: qHTS assay to identify small molecule agonists of the peroxisome proliferator-activated receptor delta (PPARd) signaling pathway - cell viability counter screen (AID 743211). Also: nearly all actives have a fitted effect of over 55% in size. The method in brief: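 Multiplexed format: after the 2 h room-temperature LiveBLAzer B/G FRET step, CellTiter-Glo was added to the same wells. Luminescence after 30 min gave cell viability; compound exposure was 17 h at 37C.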

For experiment [10], the target named is Peroxisome proliferator-activated receptor delta (Homo sapiens) (UniProt Q03181). The experiment can be described thus: qHTS assay to identify small molecule agonists of the peroxisome proliferator-activated receptor delta (PPARd) signaling pathway (AID 743212; calls by dose curve). An outline of the steps:
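GeneBLAzer PPARd UAS-bla HEK293H cells (beta-lactamase reporter under UAS control), plated and rested 5 h at 37 C, then exposed to compounds in DMSO at 37 C; LiveBLAzer B/G FRET substrate added, 2 h room temperature, fluorescence read.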

Experiment [11] can be described thus: qHTS assay to identify small molecule antagonists of the peroxisome proliferator-activated receptor delta (PPARd) signaling pathway - cell viability counter screen (AID 743213). Also: nearly all actives have a fitted effect of over 50% in size. The method in brief:
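PPARd-bla HEK293H cells (3000/well) got compound plus 300 nM L165041 agonist for 17 h at 37 C. Viability in the same wells came from CellTiter-Glo luminescence after 30 min at room temperature.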

The target in experiment [12] is Peroxisome proliferator-activated receptor delta (Homo sapiens) (UniProt Q03181). The experiment can be described thus: qHTS assay to identify small molecule antagonists of the peroxisome proliferator-activated receptor delta (PPARd) signaling pathway (AID 743215; active = well fitted inhibition curve with a large enough effect in the signal ratio in the repeat runs, not every such curve was filed as active; the % refers to the signal ratio;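 also: cells stimulated with agonist L165041 at 300 nM final during compound exposure; series mostly up to about 62 µM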). An outline of the steps:
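With L165041 present at 300 nM final, compounds were incubated 17 h at 37 C on PPARd UAS-bla HEK293H cells. A FRET-based beta-lactamase substrate was then applied for 2 h at room temperature and fluorescence intensity recorded.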

For experiment [13], the target named is Bile acid receptor (Homo sapiens) (UniProt Q96RI1). The experiment can be described thus: qHTS assay to identify small molecule antagonists of the farnesoid-X-receptor (FXR) signaling pathway (AID 743217; active = well fitted inhibition curve with a large enough effect in the signal ratio in the repeat runs, not every such curve was filed as active; the % refers to the signal ratio). An outline of the steps: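 In this cell-based antagonist screen, inhibition of CDCA-driven (50 uM final) UAS-beta-lactamase expression in HEK 293T cells was measured by FRET fluorescence following 16 h compound exposure at 37 °C.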
Sequence of Bile acid receptor (Homo sapiens) (Q96RI1 whole entry, looked up): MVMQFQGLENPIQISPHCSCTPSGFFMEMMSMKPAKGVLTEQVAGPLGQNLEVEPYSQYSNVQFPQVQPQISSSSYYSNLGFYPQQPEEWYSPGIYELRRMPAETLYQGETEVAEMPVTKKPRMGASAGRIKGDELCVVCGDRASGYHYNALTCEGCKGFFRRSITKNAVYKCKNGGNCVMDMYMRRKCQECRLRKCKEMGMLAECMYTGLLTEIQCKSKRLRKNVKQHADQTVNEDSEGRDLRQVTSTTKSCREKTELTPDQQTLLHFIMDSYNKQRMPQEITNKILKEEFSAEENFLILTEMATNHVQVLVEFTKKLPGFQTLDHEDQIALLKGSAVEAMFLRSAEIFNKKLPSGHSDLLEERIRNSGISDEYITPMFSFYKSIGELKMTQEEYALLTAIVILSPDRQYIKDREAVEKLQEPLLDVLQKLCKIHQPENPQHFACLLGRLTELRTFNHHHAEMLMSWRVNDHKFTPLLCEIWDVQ

For experiment [14] the target is unchanged. Kind of experiment: qHTS assay to identify small molecule agonists of the farnesoid-X-receptor (FXR) signaling pathway (AID 743220; active = well fitted activation curve with a large enough effect in the signal ratio in the repeat runs, not every such curve was filed as active; the % refers to the signal ratio). The method in brief: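 Beta-lactamase reporter under UAS control in GeneBLAzer FXR HEK 293T cells (5000/well) measured with LiveBLAzer FRET substrate after 2 h at room temperature. Compound exposure lasted 16 h at 37C.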

Experiment [15] concerns the target Vitamin D3 receptor (Homo sapiens) (UniProt P11473). The experiment can be described thus: qHTS assay to identify small molecule agonists of the vitamin D receptor (VDR) signaling pathway (AID 743222; calls by dose curve). An outline of the steps:
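VDR-bla cells were seeded, left 4 h, treated with compounds in DMSO for 16 h, incubated 2 h at RT with B/G FRET substrate, and read for fluorescence.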

The nature of experiment [16]: qHTS assay for small molecule activators of the heat shock response signaling pathway - cell viability counter screen (AID 743209). Also: nearly all actives have a fitted effect of over 50% in size. Also: potency is read from the fitted curve at half-maximal effect. The method in brief: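 Counter screen for cytotoxicity in HeLa HSE-bla reporter cells. Treatment was 5 h at 37 C; viability was detected by luminescent ATP assay (CellTiter-Glo) in the same wells as the beta-lactamase read.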
The nature of experiment [17]: qHTS assay to identify small molecule antagonists of the farnesoid-X-receptor (FXR) signaling pathway - cell viability counter screen (AID 743221; active = well fitted cell-killing curve with a large enough effect in the repeat runs, not every such curve was filed as active; also: nearly all actives have a fitted effect of over 50% in size). The method in brief: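 CellTiter-Glo, 30 min RT, luminescence; same wells as the LiveBLAzer FRET read. Cells: FXR-UAS-bla HEK 293T. Treatment: compound with chenodeoxycholic acid 50 uM final, 16 h at 37 C.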
In experiment [18] the target is Vitamin D3 receptor (Homo sapiens) (UniProt P11473). The experiment can be described thus: qHTS assay to identify small molecule antagonists of the vitamin D receptor (VDR) signaling pathway (AID 743223; active = well fitted inhibition curve with a large enough effect in the signal ratio in the repeat runs, not every such curve was filed as active; the % refers to the signal ratio). The method in brief:
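After VDR-bla cells are plated and left 4 h at 37C, DMSO-dissolved compounds and 3 nM (final) calcitriol agonist are added. Incubation continues 16 h at 37C; FRET beta-lactamase substrate then develops 2 h at room temperature.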

Experiment [19] is described as follows: qHTS assay to identify small molecule agonists of the farnesoid-X-receptor (FXR) signaling pathway - cell viability counter screen (AID 743218). Also: nearly all actives have a fitted effect of over 45% in size. An outline of the steps:
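After 16 h at 37 C with test compounds, FXR-bla HEK 293T cells were given LiveBLAzer B/G substrate for 2 h at RT and then CellTiter-Glo; luminescence was taken after 30 min.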

Experiment [20] can be described thus: qHTS assay for small molecule agonists of the antioxidant response element (ARE) signaling pathway (AID 743202; active = well fitted activation curve with a large enough effect in the signal ratio in the repeat runs, not every such curve was filed as active; the % refers to the signal ratio). The method in brief: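 Read-out: LiveBLAzer B/G FRET substrate fluorescence after 2 h at room temperature, following 16 h compound treatment at 37 C of HepG2 cells carrying an ARE-driven beta-lactamase reporter.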

Inconclusive results are not listed. Unmarked numbers belong to inactive results. The source made the active and inactive calls. Unless noted, calls follow the shape of the dose curve; as a rule, active = well fitted curve in the direction sought with a large enough effect in the repeat runs; inconclusive = weak or mixed curves; inactive = no such curve, though single readings can be large; an effect the other way counts as inactive or inconclusive.
% is scaled to controls: 0 for no effect and ±100 for the full control effect.

Sequence of Peroxisome proliferator-activated receptor delta (Homo sapiens) (Q03181 whole entry, looked up): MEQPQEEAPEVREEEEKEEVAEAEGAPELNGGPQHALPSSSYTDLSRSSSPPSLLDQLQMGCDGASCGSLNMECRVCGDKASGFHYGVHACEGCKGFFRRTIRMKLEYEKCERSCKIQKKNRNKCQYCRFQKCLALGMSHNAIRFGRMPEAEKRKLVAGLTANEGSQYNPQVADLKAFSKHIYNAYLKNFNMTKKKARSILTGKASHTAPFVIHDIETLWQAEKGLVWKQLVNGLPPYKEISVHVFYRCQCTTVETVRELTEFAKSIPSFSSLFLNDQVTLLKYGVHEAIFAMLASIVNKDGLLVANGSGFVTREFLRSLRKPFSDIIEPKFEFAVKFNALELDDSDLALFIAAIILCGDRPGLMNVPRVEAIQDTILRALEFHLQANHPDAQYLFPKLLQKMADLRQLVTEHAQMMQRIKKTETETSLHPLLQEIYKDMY
Sequence of Peroxisome proliferator-activated receptor gamma (Homo sapiens) (P37231 whole entry, looked up): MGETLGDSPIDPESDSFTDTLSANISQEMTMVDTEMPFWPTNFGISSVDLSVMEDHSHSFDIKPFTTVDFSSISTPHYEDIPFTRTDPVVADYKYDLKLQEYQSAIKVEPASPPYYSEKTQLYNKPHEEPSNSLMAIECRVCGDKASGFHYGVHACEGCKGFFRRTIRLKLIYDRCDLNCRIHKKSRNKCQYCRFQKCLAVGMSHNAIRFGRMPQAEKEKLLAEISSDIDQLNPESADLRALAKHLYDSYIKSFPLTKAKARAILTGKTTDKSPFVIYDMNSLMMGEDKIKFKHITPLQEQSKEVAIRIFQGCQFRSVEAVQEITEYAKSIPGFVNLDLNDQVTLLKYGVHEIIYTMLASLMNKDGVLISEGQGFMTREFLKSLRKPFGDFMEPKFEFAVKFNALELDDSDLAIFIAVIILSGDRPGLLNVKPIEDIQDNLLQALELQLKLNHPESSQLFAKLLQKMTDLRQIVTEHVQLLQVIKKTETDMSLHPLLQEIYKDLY
Sequence of Vitamin D3 receptor (Homo sapiens) (P11473 whole entry, looked up): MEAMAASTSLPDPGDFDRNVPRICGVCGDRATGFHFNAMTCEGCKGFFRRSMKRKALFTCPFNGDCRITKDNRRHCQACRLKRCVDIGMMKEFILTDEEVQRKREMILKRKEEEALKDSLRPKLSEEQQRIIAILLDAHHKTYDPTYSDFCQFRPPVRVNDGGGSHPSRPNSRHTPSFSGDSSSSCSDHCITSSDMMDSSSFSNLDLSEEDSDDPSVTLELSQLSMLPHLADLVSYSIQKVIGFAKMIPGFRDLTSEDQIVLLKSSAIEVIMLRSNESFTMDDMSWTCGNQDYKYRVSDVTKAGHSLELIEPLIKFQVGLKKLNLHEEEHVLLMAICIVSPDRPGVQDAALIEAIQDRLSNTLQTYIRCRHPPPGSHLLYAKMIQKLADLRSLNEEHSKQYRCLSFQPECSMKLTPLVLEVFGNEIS
Sequence of Aryl hydrocarbon receptor (Homo sapiens) (P35869 whole entry, looked up): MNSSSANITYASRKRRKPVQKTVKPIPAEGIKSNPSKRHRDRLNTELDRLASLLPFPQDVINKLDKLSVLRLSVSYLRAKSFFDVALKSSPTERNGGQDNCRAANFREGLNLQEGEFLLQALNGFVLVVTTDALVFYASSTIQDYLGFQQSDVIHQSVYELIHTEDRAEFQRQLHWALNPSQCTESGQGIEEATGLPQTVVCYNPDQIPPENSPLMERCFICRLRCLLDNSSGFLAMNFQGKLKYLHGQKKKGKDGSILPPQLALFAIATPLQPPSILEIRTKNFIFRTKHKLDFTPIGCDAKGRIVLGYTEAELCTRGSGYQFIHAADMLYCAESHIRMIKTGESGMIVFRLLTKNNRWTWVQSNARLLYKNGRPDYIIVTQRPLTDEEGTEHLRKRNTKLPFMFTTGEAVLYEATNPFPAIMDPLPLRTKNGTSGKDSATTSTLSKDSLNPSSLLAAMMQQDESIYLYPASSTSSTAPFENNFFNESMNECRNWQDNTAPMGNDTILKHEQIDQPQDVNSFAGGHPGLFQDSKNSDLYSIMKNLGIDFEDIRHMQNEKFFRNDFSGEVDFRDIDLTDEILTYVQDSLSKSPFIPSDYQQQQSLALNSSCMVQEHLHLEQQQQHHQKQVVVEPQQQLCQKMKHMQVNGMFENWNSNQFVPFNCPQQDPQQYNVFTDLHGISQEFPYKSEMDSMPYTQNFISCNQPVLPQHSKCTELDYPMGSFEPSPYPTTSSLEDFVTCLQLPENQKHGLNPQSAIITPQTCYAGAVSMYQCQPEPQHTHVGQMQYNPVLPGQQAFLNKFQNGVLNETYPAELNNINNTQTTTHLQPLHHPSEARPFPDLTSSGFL

On to `COC(N)=O`, for which the Potency result in [1], in [2], in experiment [3], in experiment [4], in experiment [5] and in experiment [6] was “inactive” each time. The Potency entry in [7], in experiment [9], in experiment [11], in experiment [12] and in experiment [13] was “inactive” each time. The result in experiment [8], in experiment [10], in experiment [14] and in [15] was inactive.

Consider `Cn1sc(Cl)cc1=O`, for which the Potency result in experiment [1], in experiment [2], in experiment [3], in [4], in experiment [5] and in experiment [7] was “inactive” in each case. Also, the Potency result in experiment [16], in experiment [9], in [11], in experiment [13] and in [17] was “inactive” each time. In addition, the compound was classed as inactive in experiment [10], in [14], in experiment [15] and in experiment [18].

Consider `CCCCCCCCCC(=O)O[C@H]1CC[C@H]2[C@@H]3CCC4=CC(=O)CC[C@@H]4[C@H]3CC[C@]12C`, for which the Potency entry in experiment [1], in [2], in experiment [3], in experiment [4], in [5] and in [6] was “inactive” throughout. Moreover, the Potency entry in experiment [9], in [11], in experiment [12], in experiment [13], in [19] and in experiment [17] was “inactive” in each case. Further, the compound was classed as inactive in [8], in experiment [10], in experiment [14] and in experiment [18].

Turning to `CCOP(O)OCC`, the Potency result in experiment [1], in experiment [2], in experiment [3], in experiment [4], in experiment [6] and in experiment [20] was “inactive” throughout. Besides, the Potency entry in [7], in [16], in experiment [11], in experiment [12], in experiment [19] and in experiment [17] was “inactive” in each case. The outcome in experiment [8], in [10], in experiment [15] and in experiment [18] was inactive.

With `CC(C)(OO)c1ccccc1`, the Potency result in [1], in [2], in experiment [3], in experiment [4], in experiment [5] and in experiment [6] was “inactive” each time. For the same compound, the Potency result in experiment [9], in experiment [11], in experiment [12], in experiment [13], in experiment [19] and in experiment [17] was “inactive” each time. For the same compound, the Potency is 61.1 µM (active) in [7] and 49 µM (active) in experiment [16]. For the same compound, the compound was called inactive in [10], in experiment [14] and in [15].

For `Cc1ccccc1CCl`, the Potency entry in experiment [1], in [2], in experiment [3], in [4], in experiment [5] and in [6] was “inactive” throughout. Besides, the Potency entry in [7], in [11], in experiment [12], in [19] and in experiment [17] was “inactive” in each case. Besides, the outcome in experiment [8], in experiment [10] and in [15] was inactive.

Regarding `O=C(O)c1ccccc1C(=O)Nc1cccc2ccccc12`, the Potency entry in experiment [1], in experiment [3], in experiment [4], in [5], in [6] and in experiment [16] was “inactive” in each case. The Potency result in [9], in [11], in [13], in [19] and in [17] was “inactive” in each case. In experiment [2], the Potency is 13.7 µM (active). The compound was classed as inactive in [8], in experiment [10], in experiment [14], in experiment [15] and in experiment [18].

Regarding `NCC(CC(=O)O)c1ccc(Cl)cc1` (stereo not given), the Potency entry in experiment [1], in experiment [2], in experiment [3] and in experiment [4] was “inactive” each time. In addition, the activity change, negative = cytotoxicity in experiment [6] was -16.4% [at 0.55 µM]; in [16], 1.94% [at 0.55 µM]; in experiment [9], -0.324% [at 0.55 µM]. For the same compound, the activation was -5.3% [at 0.756 µM] in experiment [20], -1.61% [at 0.55 µM] in [8] and 1.99% [at 0.55 µM] in [10]. Moreover, the viability change, negative = cytotoxic was 4.15% [at 0.756 µM] in [7], -11.6% [at 0.575 µM] in [11] and 0.276% [at 0.55 µM] in experiment [19]. The ratio activity, negative = inhibition in experiment [12] was -0.236% [at 0.575 µM].

With `CCCCC(CC)COP(=O)(Oc1ccccc1)Oc1ccccc1` (stereo not given), the Potency result in [1], in [2], in experiment [3], in experiment [4], in experiment [5] and in experiment [6] was “inactive” in each case. Also, the Potency result in experiment [7], in experiment [16], in experiment [11], in experiment [19] and in [17] was “inactive” each time. The outcome in experiment [8], in [10], in experiment [14], in experiment [15] and in experiment [18] was inactive.
